Compounds with a hit are over-represented: about 3.2% of the library has one in this group of screens.
FBPA coupling cs: coupling enzyme interference in Giardia aldolase counter-screen | AID 2472 | coupling enzyme system counterscreen, AmpLite Red fluorescence | activity change, negative = inhibition, % at 58.2 µM, hits read low | 0.67% of 290,000 active; in the data active means activity change below about -30%
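Activity here indicates interference with the coupling reaction, not aldolase inhibition. Compounds at 57.5 uM final met coupling enzymes for 10 min at RT; substrate and AmpLite Red detection followed, with a 525/598 nm fluorescence read after 20 min.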
PLK1 PBD block: PLK1 (human) polo-box domain binding inhibition. Plk1 PBD binding of FITC phosphopeptide, fluorescence polarization. Potency, µM, for inactives: max response, negative = inhibition, actives largely listed as inhibitors. 2.8% of 360,000 active; further: potency means the concentration at half of the fitted maximal effect; series mostly up to about 57 µM; nearly all actives have a fitted effect of over 65% in size
VDR inh: blocks the human vitamin D receptor. VDR-SRC2-3 peptide fluorescence polarization, 2 h. 0.93% of 400,000 active. P11473. Potency, µM, for inactives: max response, negative = inhibition, hits mostly inhibitors. AID 504847; further: potency means the concentration at half of the fitted maximal effect
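The screen uses fluorescence polarization to detect compounds that interfere with recruitment of the SRC2-3 coactivator peptide to VDR; plates are read after 2 h at room temperature.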
GALK inh: inhibitors of human galactokinase; Purified GALK, Kinase-Glo residual ATP luminescence; P51570; 0.007% of 270,000 active; Potency, µM (highest dose often 57.5 µM), without a hit: at the highest dose activity change, negative = inhibition, usual class: inhibitors; further: potency means the concentration at half of the fitted maximal effect
Target sequence (P51570 whole entry, looked up): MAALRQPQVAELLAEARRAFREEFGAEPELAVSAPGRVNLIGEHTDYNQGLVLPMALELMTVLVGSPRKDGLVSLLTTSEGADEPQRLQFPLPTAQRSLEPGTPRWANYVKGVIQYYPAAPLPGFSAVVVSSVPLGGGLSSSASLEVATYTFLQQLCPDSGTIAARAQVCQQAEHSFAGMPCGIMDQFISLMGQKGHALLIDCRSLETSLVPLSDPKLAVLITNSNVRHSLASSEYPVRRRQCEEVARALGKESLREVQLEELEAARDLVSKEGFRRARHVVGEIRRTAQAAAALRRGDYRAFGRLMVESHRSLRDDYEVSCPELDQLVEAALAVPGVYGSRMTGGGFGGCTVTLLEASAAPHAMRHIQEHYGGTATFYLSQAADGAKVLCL
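Compounds were pin-transferred into ATP buffer (35 uM final), then GALK plus galactose (5 nM, 100 uM final) was added. After 1 h at room temperature, Kinase-Glo Plus was added and luminescence read after 10 min.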
USP1 inh: USP1/UAF1 (human) deubiquitinase inhibition | O94782 | recombinant USP1/UAF1, Ub-Rhodamine cleavage fluorescence | Potency, µM (series often up to 57.1 µM), without a hit: at the top dose activity change, negative = inhibition, hits mostly inhibitors | 0.23% of 390,000 active | AID 743255; further: potency means the concentration at half of the fitted maximal effect; nearly all actives have a fitted effect of over 60% in size
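High-throughput fluorogenic screen: 1nM USP1/UAF1 complex, Ub-Rho substrate 150nM final, 50mM HEPES pH 7.8 with 0.5mM EDTA, 0.1 mg/ml BSA, 1mM TCEP and 0.01% Tween-20.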
USP2a inh: USP2a (human) protease inhibition. O75604. USP2 core, Ub-CHOP2 coupled fluorogenic reporter, 485/531. Potency, µM (highest dose often 38.3 µM), inactives show at the highest dose activity change, negative = inhibition, most hits filed as inhibitors. 0.01% of 330,000 active. AID 463254;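 further: potency means the concentration at half of the fitted maximal effect; plate controls were DMSO wells for no effect and full inhibition by NEM control for full effect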
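USP2 core (10nM final) preincubated 30min RT with compound in 20mM Tris-HCl pH 8.0, 2mM CaCl2, 2mM beta-mercaptoethanol, 0.05% CHAPS; 25nM Ub-CHOP2 plus 25nM reporter substrate added, fluorescence (Ex485/Em531) read after 60min.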
* = called active by the depositor; ? = inconclusive; . = no result shown; ! = not active in a repeat. Unless noted, the call rests on the fitted dose curve; in most records, active means well fitted curve in the direction sought with a large enough effect; inconclusive means small, poorly fitted or top-dose-only effect, or another doubt; inactive means no such curve, though single readings can be large; an effect the other way counts as inactive or inconclusive. Unless noted, on the % scale 0 is the no-effect control and ±100 the full control effect.

SMILES	FBPA coupling cs	PLK1 PBD block	VDR inh	GALK inh	USP1 inh	USP2a inh
Cc1ccc(Cc2c(C)[nH]c(=S)[nH]c2=O)cc1	0.8	-15.8%	-15.9%	4.9%	-8.8%	-0.8%
O=C1CCCCCN1C(=O)c1ccccc1	.	-11.3%	-1.3%	.	-3.9%	.
Cc1nc2sccn2c(=O)c1S(=O)(=O)N1CCN(c2cccc(C(F)(F)F)c2)CC1	0.3	-17.4%	-12.3%	-1.0%	-12.3%	0.5%
COc1ccc(C(=O)n2nnc3ccccc32)cc1Br	0.7	1.5µM*	-7.0%	-0.2%	-9.0%	4.1%
COc1ccc(CNC(=O)Nc2cccc(Cl)c2)cc1	.	-6.9%	-13.3%	-3.0%	-18.6%	3.6%
O=C1NC(=O)[C@@H]2C3c4ccccc4C=CN3[C@H](C(=O)c3cccs3)[C@H]12 (some centres undefined)	-43.4*	.	.	10.0%	.	12.9%
C1=CCN(c2nc(N3CCOCC3)nc(N3CCCc4ccccc43)n2)CC1	.	3.9%	.	.	-20.2%	.
COc1cc(-c2nnc3sc(Cc4ccc(Cl)cc4)nn23)cc(OC)c1OC	.	23.8µM*	?	.	-30.4%	.
COC(=O)c1cc(C)nc(Sc2ccccc2N)n1	0.9	1.68µM*	5.01µM*	0.3%	-26.4%	2.1%
O=C(O)CCCNc1cc(N2CCN(C3CCCCC3)CC2)c2noc3c2c1C(=O)c1ccccc1-3	.	.	?	.	-26.1%	.
C=CCc1cccc2cc(NC(C)=O)c(=O)oc12	3.2	26.7µM*	-13.0%	-0.4%	-12.3%	-0.1%
O=C(/C=N/NC(=O)c1ccc(Cl)cc1Cl)c1ccccc1	-0.7	-9.1%	-6.0%	-4.0%	-14.1%	9.3%
CC1=NN(CCC#N)C(=O)/C1=C/c1ccc(N(C)C)cc1	-7.2	-0.9%	-4.1%	-7.1%	-24.9%	2.5%
CC1Oc2ccccc2C=C1/C=N/Nc1ccc(C(=O)O)cc1 (centres undefined)	-1.7	23.8µM*	?	-6.3%	-31.8%	2.2%
CCNC(=O)N1c2ccc(OC)cc2C(C)=CC1(C)C	-40.3*	-9.0%	13.7%	1.1%	-8.7%	-0.4%
CC1CN(c2nnc(-c3ccccc3)c3ccccc23)CC(C)O1 (centres undefined)	-0.3	21.2µM*	-29.6%	1.4%	-12.3%	0.1%
CN(CC(=O)Nc1cccc(F)c1)C(=O)CSc1ccccc1	.	15µM*	-2.7%	.	-5.5%	1.1%
Cc1cc(C)n(CCc2nc(-c3ccco3)cs2)n1	-9.7	15.8µM*	?	3.4%	1.4%	-1.8%
O=C(CSc1nccn(-c2ccc(F)c(Cl)c2)c1=O)NC1CCCC1	.	?	-19.5%	.	-4.8%	2.9%
Cc1ccc2nc(N3C(=O)C(O)=C(C(=O)c4ccco4)C3c3cccs3)sc2c1 (centres undefined)	-1.2	26.7µM*	?	-7.4%	5.7%	3.2%
CCN(CC(=O)Nc1c(F)cccc1F)C(=O)CSCC(=O)Nc1ccc(OC)cc1	.	-6.6%	-4.0%	.	-3.6%	1.8%
O=C(NCCc1csc(-c2ccccc2)n1)c1ccco1	-6.8	10.6µM*	?	-0.6%	-19.3%	2.0%
CN1CCc2c(sc3c2C(=O)NC(c2ccccn2)N3)C1 (centres undefined)	-61.5*	?	25.1µM*	-2.4%	31.6µM*	18.9%
C=CCSCC(N)C(=O)O (centres undefined)	1.9	.	15.7%	.	.	.
Cc1ccc2c(c1)cc(CN(Cc1cccs1)C(=O)c1ccco1)c1nnnn12	6.9	8.44µM*	?	3.6%	-19.2%	-1.2%
NC(=O)c1cccc(S(=O)(=O)N2CCCCC2)c1	0.0	-4.7%	0.6%	-1.3%	1.2%	-1.3%
O=C(CSc1nnc(Cc2ccc3c(c2)OCO3)n1C1CCCCC1)NC1CCCC1	-2.4	-7.3%	9.9%	-0.6%	-18.3%	3.0%
